The record followed here is PubChem BioAssay (NCI).

Some test systems named below: SK-MEL-2 melanoma; EKVX NSCLC; SN12C renal; UO-31 renal; TK-10 renal; ACHN renal; CAKI-1 renal; A498 renal; CCRF-CEM leukemia; MOLT-4 leukemia; RPMI-8226 leukemia; OVCAR-8 ovarian; OVCAR-5 ovarian; OVCAR-4 ovarian; SK-OV-3 ovarian; IGROV1 ovarian; OVCAR-3 ovarian; HS 578T breast; NCI/ADR-RES ovarian.
Common to all, as to assay: NCI-60 one-dose screen, 48 h (100 = growth as untreated, 0 = no growth, -100 = all killed)
What all share (details): 10 µM unless noted

Compounds without any hit were thinned out: in the full panel of roughly 83,000, 20% have a hit.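 Single-concentration screen, 48 h exposure, 96-well plates. Endpoint: percent growth. Below 10 = active.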 Unmarked numbers belong to inactive results. The source made the active and inactive calls.

Turning to `CCc1c2c(nc3ccc(OC(=O)OCc4ccc(B5OC(C)(C)C(C)(C)O5)cc4)cc13)-c1cc3c(c(=O)n1C2)COC(=O)[C@]3(O)CC`, the growth in the test with SK-MEL-2 melanoma is -30.5% (active); in the test with EKVX NSCLC, 37.3%; with SN12C renal it was -4.2% (active); in the test with UO-31 renal, -72.1% (active); with TK-10 renal it was 0.26% (active); in the test on ACHN renal, -53.6% (active). Moreover, the growth is -44.1% (active) in the test with CAKI-1 renal; -65.1% (active) in the test with A498 renal; 17.9% in the test with CCRF-CEM leukemia; 20.3% in the test on MOLT-4 leukemia; 8.86% (active) in the test with RPMI-8226 leukemia; 0.492% (active) in the test on OVCAR-8 ovarian. Also, the growth is -16% (active) with OVCAR-5 ovarian; 11.1% in the test on OVCAR-4 ovarian; 3.1% (active) in the test with SK-OV-3 ovarian; 6.81% (active) with IGROV1 ovarian; -17.5% (active) in the test with OVCAR-3 ovarian; 20.7% in the test on HS 578T breast. Besides, in the test on NCI/ADR-RES ovarian, the growth was -0.875% (active).
Turning to `CCc1ccccc1-n1c(-c2ccc(Cl)cc2)cc(-c2ccc(OC)cc2)c(C#N)c1=O`, the growth is 91.5% in the test with SK-MEL-2 melanoma; 96.1% in the test on EKVX NSCLC; 99.4% in the test on SN12C renal; 81.5% with UO-31 renal; 136% in the test on TK-10 renal; 114% in the test with ACHN renal. For the same molecule, the growth in the test with CAKI-1 renal is 99.8%; in the test with A498 renal, 110%; with CCRF-CEM leukemia, -41.4% (active); with MOLT-4 leukemia, 103%; in the test with RPMI-8226 leukemia it was 78.5%; with OVCAR-8 ovarian, 102%. In addition, the growth in the test with OVCAR-5 ovarian is 94.7%; in the test on OVCAR-4 ovarian, 90%; in the test with SK-OV-3 ovarian it was 103%; with IGROV1 ovarian, 80%; in the test with OVCAR-3 ovarian, 100%; with HS 578T breast it was 98.7%. Moreover, the growth in the test on NCI/ADR-RES ovarian was 95.1%.
Consider `CCc1ccccc1NC(=O)/C(C#N)=C/c1ccc(OC)cc1`, for which the growth was 104% in the test on SK-MEL-2 melanoma; 92.7% with EKVX NSCLC; 94% in the test with SN12C renal; 80.5% with UO-31 renal; 115% with TK-10 renal; 97.4% with ACHN renal. In addition, the growth was 103% with CAKI-1 renal; 100% with A498 renal; 84.7% in the test with CCRF-CEM leukemia; 87.3% in the test on MOLT-4 leukemia; 91% in the test with RPMI-8226 leukemia; 89.5% in the test with OVCAR-8 ovarian. Besides, the growth is 100% with OVCAR-5 ovarian; 94.3% with OVCAR-4 ovarian; 105% with SK-OV-3 ovarian; 115% with IGROV1 ovarian; 92.6% with OVCAR-3 ovarian; 92.6% in the test on HS 578T breast. Moreover, the growth with NCI/ADR-RES ovarian was 97.8%.
As for `COC(=O)/C=C1\S/C(=N\NS(=O)(=O)c2ccc(C)cc2)N(c2ccccc2)C1=O`, the growth was 107% with SK-MEL-2 melanoma; 100% with EKVX NSCLC; 98.6% with SN12C renal; 90.8% with UO-31 renal; 109% in the test on TK-10 renal; 104% in the test with ACHN renal. Further, the growth was 96.6% with CAKI-1 renal; 80.6% with A498 renal; 101% with CCRF-CEM leukemia; 93.9% in the test on MOLT-4 leukemia; 106% in the test with RPMI-8226 leukemia; 99.8% in the test on OVCAR-8 ovarian. For the same molecule, the growth in the test with OVCAR-5 ovarian was 109%; in the test with OVCAR-4 ovarian, 91%; with SK-OV-3 ovarian, 111%; with IGROV1 ovarian, 103%; in the test on OVCAR-3 ovarian it was 105%; in the test with HS 578T breast, 98.9%. For the same molecule, in the test on NCI/ADR-RES ovarian, the growth is 108%.
Regarding `Nc1n[nH]c(-c2cc(Cl)ccc2O)c1-c1ccccc1`, the growth in the test with SK-MEL-2 melanoma is 75.9%; in the test with EKVX NSCLC it was 72.6%; in the test with SN12C renal, 86.5%; in the test with UO-31 renal, 61.9%; with TK-10 renal, 106%; with ACHN renal, 61.3%. The growth is 79.7% in the test on CAKI-1 renal; 101% in the test on A498 renal; 85.2% in the test with CCRF-CEM leukemia; 72.7% in the test with MOLT-4 leukemia; 91.1% in the test on RPMI-8226 leukemia; 91% in the test on OVCAR-8 ovarian. In addition, the growth is 67.4% with OVCAR-5 ovarian; 86.3% in the test on OVCAR-4 ovarian; 96.7% with SK-OV-3 ovarian; 96% in the test with IGROV1 ovarian; 107% in the test on OVCAR-3 ovarian; 85.3% in the test with HS 578T breast. The growth in the test on NCI/ADR-RES ovarian is 79.3%.
As to `Cc1ccc(/C=C/c2c(C(=O)/C=C/c3ccc(C(F)(F)F)cc3)c(C)nc3ccccc23)cc1`, the growth is -20% (active) in the test with SK-MEL-2 melanoma; -31.6% (active) in the test on EKVX NSCLC; -61.7% (active) in the test on SN12C renal; -98% (active) in the test on UO-31 renal; -71.1% (active) with TK-10 renal; -100% (active) in the test with ACHN renal. In addition, the growth with CAKI-1 renal is -91.1% (active); in the test with A498 renal, -80.8% (active); in the test on CCRF-CEM leukemia, 9.01% (active); in the test with MOLT-4 leukemia it was -4.49% (active); in the test with RPMI-8226 leukemia it was -26.8% (active); in the test on OVCAR-8 ovarian, 4.18% (active). Further, the growth is -39.6% (active) with OVCAR-5 ovarian; -74.1% (active) in the test on OVCAR-4 ovarian; -47.5% (active) in the test on SK-OV-3 ovarian; -80.1% (active) with IGROV1 ovarian; -86.3% (active) in the test with OVCAR-3 ovarian; -13.2% (active) with HS 578T breast. Moreover, in the test on NCI/ADR-RES ovarian, the growth is -0.26% (active).
For `COc1cc(OC)cc(C2CC(=O)Nc3c2c(C)nn3-c2nc3ccccc3[nH]2)c1` (configuration not stated), the growth with SK-MEL-2 melanoma is 38.4%; with EKVX NSCLC, 17.7%; in the test with SN12C renal, 20%; in the test with UO-31 renal it was 13.1%; with TK-10 renal, 24.2%; in the test on ACHN renal it was 19.3%. The growth is 30.3% with CAKI-1 renal; -10.1% (active) in the test on A498 renal; 4.69% (active) in the test on CCRF-CEM leukemia; -8.06% (active) in the test with MOLT-4 leukemia; -8.64% (active) with RPMI-8226 leukemia; 17.8% with OVCAR-8 ovarian. Also, the growth was 50.2% with OVCAR-5 ovarian; 42.4% with OVCAR-4 ovarian; -2.88% (active) with SK-OV-3 ovarian; 14.6% in the test with IGROV1 ovarian; 7.11% (active) in the test with OVCAR-3 ovarian; 27.1% with HS 578T breast. In addition, the growth in the test on NCI/ADR-RES ovarian is 64.3%.
For the molecule `Cc1nc2ccccc2c(/C=C/c2ccc(Cl)cc2)c1C(=O)/C=C/c1ccc(F)cc1`, the growth with SK-MEL-2 melanoma is 3.88% (active); in the test on EKVX NSCLC it was 29.9%; in the test with SN12C renal it was -10.2% (active); in the test with UO-31 renal, -79.4% (active); in the test on TK-10 renal it was 43.3%; in the test with ACHN renal it was 3.87% (active). Moreover, the growth was -10.1% (active) in the test with CAKI-1 renal; -4.11% (active) with A498 renal; 6.9% (active) in the test on CCRF-CEM leukemia; 4% (active) in the test on MOLT-4 leukemia; -25.1% (active) in the test with RPMI-8226 leukemia; 12.8% in the test on OVCAR-8 ovarian. The growth is -19.7% (active) in the test on OVCAR-5 ovarian; 25.8% in the test with OVCAR-4 ovarian; 61.9% in the test with SK-OV-3 ovarian; -5.53% (active) in the test on IGROV1 ovarian; -19.2% (active) in the test with OVCAR-3 ovarian; 8.46% (active) in the test with HS 578T breast. Also, the growth with NCI/ADR-RES ovarian is -0.868% (active).
